# According to PubChem BioAssay AID652104 (National Center for Advancing Translational Sciences (NCATS), 2013):
# Hit rate of the full screen: of about 410,000 compounds, about 7,200 (1.8%) were called active. Entries that show only a call come without a potency. Another 7% or so got no clear call; they are omitted. Calls follow the shape of the dose curve; as a rule, active = well fitted activation curve with a large enough effect; inconclusive = small, poorly fitted or top-dose-only effect, or another doubt; inactive = no such curve, though single readings can be large or run the other way. Only a selection was taken, and actives are over-represented in it overall.
# Experiment: qHTS of TDP-43 Inhibitors; also: nearly all actives have a fitted effect of over 50% in size
# Conditions: TDP-43 expressing yeast growth rescue, BacTiter-Glo, 24 h; series mostly up to 46.1 µM
# Excerpt: The goal of this project is to identify new chemical probes capable of reversing the toxicity associated with TDP-43 which is associated with frontotemporal lobar degeneration and amyotrophic lateral sclerosis. These compounds will provide a complementary approach to deciphering the tangled mechanisms of toxicity and protection that we have uncovered through genome-wide genetic screens and are beginning to uncover in a large-scale proteomics analysis with mass spectroscopy.
# To this end, a miniaturized assay was developed to be screened against the Molecular Libraries Small Molecule Repository (MLSMR) to discover TDP-43 inhibitors. Please note that in the set-up this yeast-based assay compounds that inhibit as TDP-43, have a read-out as activators.
# NIH Chemical Genomics Center [NCGC]
# NIH Molecular Libraries Probe Centers Network [MLPCN]
# Assay Submitter (PI): Susan Lindquist, Whitehead Institute/MIT
# Dispense 2.5 microL yeast galactose medium per 1536-well plate, pin compound, dispense 2.5 microL TDP-43 expressing yeast in galactose medium at OD600=0.02 (pregrown in raffinose medium to mid-log phase) per well, incubate for 24 hr at 30 deg C, and cell growth will be measured using 5 microL of Bactiter/Glo reagent to entire plate and read using Luminescence Protocol in ViewLux.
# Potency is read from the fitted curve at half-maximal effect.
row,SMILES,Potency
1,Cc1ccc(NC(=O)N(Cc2ccc3c(c2)OCO3)C2CCN(Cc3ccccc3)CC2)cc1F,inactive
2,ClC(Cl)(Cl)c1ccccc1,inactive
3,CC(C)N(CC#CCC1(O)c2ccccc2-c2ccccc21)C(C)C,inactive
4,CCOC(=O)C1CN(C)CCC1=O (stereo not given),inactive
5,CC(C)Oc1ccc(NC(=O)c2cc3ccccc3o2)cc1,inactive
6,Oc1cc2c(cc1CN1CCN(c3ccccc3)CC1)OCO2,inactive
7,COC(=O)C1=C(c2ccc(F)cc2F)C[C@@H]2CC[C@H]1N2C(=O)NC1CC1,inactive
8,COc1ccc(CNCCc2ccc3c(c2)OCO3)c(OC)c1OC,inactive
9,CN(C(=O)c1cccc(NC(=O)Cc2cccc([N+](=O)[O-])c2)c1)C1CCCCC1,inactive
10,CC1CNCCN1c1ccc(Cl)cc1 (stereo not given),inactive
11,c1cc2c(cc1[C@H]1OC[C@H]3[C@@H]1CO[C@@H]3c1ccc3c(c1)OCO3)OCO2,11.2 µM (active)
12,O=C(CCC(=O)N1C[C@H]2C[C@@H](C1)c1cccc(=O)n1C2)NCc1ccccc1C(F)(F)F,inactive
13,Cc1ccnc(-n2c(C)cc(/C=C3\C(=O)NC(=S)N(C)C3=O)c2C)c1,35.5 µM (active)
14,COc1ccc(-n2nnnc2C(c2cccc3ccccc23)N2CCC(n3c(=O)[nH]c4ccccc43)CC2)cc1 (stereo not given),inactive
15,O=c1c2ccccc2nc(-c2ccc(Cl)cc2Cl)n1-c1ccncc1,inactive
16,C[C@@H]1C[C@@H]2O[C@H]2/C=C\C=C\C(=O)Cc2c(Cl)c(O)cc(O)c2C(=O)O1,11.2 µM (active)
17,C[C@]12CCC3C(CC[C@H]4[C@H](O)[C@H](O)CC[C@]34C)C1CCC2=O (stereo not given in full),inactive
18,Cc1cc(=O)oc2c(C)c(OCC(=O)N3CCN(Cc4ccc5c(c4)OCO5)CC3)ccc12,inactive
19,Cc1cc(C=C2C(=O)NC(=O)NC2=O)c(C)n1-c1ccncc1,inactive
20,N#Cc1ccc(Cn2cc(C(=O)c3ccco3)c3ccccc32)cc1,17.8 µM (active)
21,Cc1cc(N2C(=O)C3CCCN3C2c2ccc(Cl)c(Cl)c2)no1 (stereo not given),inactive
22,c1cc2c(c(NC3=NCCCS3)c1)CCCC2,inactive
23,CCOC(=O)[C@]12Cc3cc(OC)ccc3[C@H]1N(C(C)C)C(=O)c1ccccc12,inactive
24,O=c1[nH]c2ccccc2n1C1CCN(C(c2ccnc3ccccc23)c2nnnn2Cc2ccccc2)CC1 (stereo not given),inactive
25,Cc1nn(-c2ccccc2)c(C)c1NC(=O)COC(=O)Cc1ccccc1,inactive
26,COC(=O)C1=C(c2ccc(F)cc2OCc2ccccc2)C[C@@H]2CC[C@H]1N2C(=O)NCc1ccc2[nH]ccc2c1,inactive
27,O=C1/C(=C\c2ccc3c(c2)OCO3)N2CCC1CC2,inactive
28,O=C(C1CCN(S(=O)(=O)c2ccc(Br)s2)CC1)N1CCN(c2ccccc2)CC1,inactive

row,SMILES,Potency
1,COc1ccc(-c2nn(CCC#N)cc2C(=O)Nc2ccc(C(C)=O)cc2)cc1,inactive
2,c1ccc(CC2CCCCN2)cc1 (stereo not given),inactive
3,Cc1cccc(Cn2cccc(C(=O)Nc3ccc4c(c3)OCCO4)c2=O)c1,inactive
4,CCOC(=O)c1cccc(C2=C(CNC(=O)c3ccncc3)[C@H]3CC[C@@H](C2)N3Cc2ccccc2)c1,inactive
5,CCOC(=O)c1c(-c2ccccc2)oc2ccc(OC(=O)N(C)C)cc12,inactive
6,Nc1ccc(Cc2ccc(N)c(Cl)c2)cc1Cl,12.6 µM (active)
7,O=c1[nH]c2ccccc2n1C1CCN(C(c2ccccc2)c2nnnn2Cc2ccccc2)CC1 (stereo not given),inactive
8,c1cc2c(cc1CCNC1CCCCCC1)OCO2,inactive
9,Cn1c(C(=O)N2CCC(C(=O)N3CCC4(CC3)OCCO4)CC2)cc2sccc21,inactive
10,O=c1c2ccccc2nc(CBr)n1-c1ccc(Cl)cc1,inactive
11,CCOc1ccc(S(=O)(=O)NCc2ccc3c(c2)OCO3)cc1C,12.6 µM (active)
12,Cc1ccc([C@H]2C[C@H](O)[C@@H](n3cc(COC(=O)c4ccccc4)nn3)CN2C(=O)C2CCCCC2)cc1,inactive
13,COc1cccc(C(c2nnnn2-c2ccc3c(c2)OCCO3)N2CCC3(CC2)C(=O)NCN3c2ccccc2)c1OC (stereo not given),inactive
14,CNCC[C@H](Oc1ccc(C(F)(F)F)cc1)c1ccccc1,inactive
15,NC(=O)Cn1cc(C(=O)c2ccccc2F)c2ccccc21,inactive
16,Cc1ccc(-c2nc3ccccc3c(=O)n2-c2ccc(Br)cn2)cc1,inactive
17,Cc1nc2ccccc2c(=O)n1-c1ccc(Cl)cc1Cl,15.8 µM (active)
18,Cc1ccc([C@H]2C[C@H](O)[C@@H](n3cc(COC(=O)c4ccccc4)nn3)CN2CC2CCCCC2)cc1,inactive
19,c1ccc(-c2nnc(SCc3nc4ccccc4[nH]3)o2)cc1,12.6 µM (active)
20,COC(=O)C1=C(c2ccccc2OCc2ccccc2)C[C@@H]2CC[C@H]1N2C(=O)NCc1ccc(OC)cc1,35.5 µM (active)
21,Cc1ccc(-n2c(C)cc(/C=C3\C(=O)NC(=O)N(C)C3=O)c2C)cc1C,inactive
22,COC(=O)C1=C(c2ccc(F)cc2OCc2ccccc2)C[C@@H]2CC[C@H]1N2C(=O)NCc1ccc(OC)c(OC)c1,inactive
23,O=C(Nc1ccc(Cl)cc1C(=O)c1ccccc1)c1cc(Cl)cc(Cl)c1,inactive
24,C[N+]1(C)CCOC(O)(c2ccc(-c3ccc(C4(O)C[N+](C)(C)CCO4)cc3)cc2)C1 (stereo not given),5.01 µM (active)
25,O=C(NC1CCCCC1)N1Cc2cc(N3CCCCC3)ccc2-n2nncc2C1,inactive
26,CC12CCC3C(CCC4CC(=O)CCC43C)C1CC(=NO)C2=O (stereo not given),15.8 µM (active)
27,O=C(Cc1ccc(Cl)cc1)NCCN1CCN(C(=O)Cc2ccc(Cl)cc2)CC1,inactive
